Bioassay records (PubChem BioAssay)
GLP1R inv ag = GLP-1 receptor (human) inverse agonism | P43220 | HEK293 GLP-1R CRE-luciferase, luminescence, 24 h; GLP-1R form is constitutively active | Potency, µM (top dose mostly 38.3 µM), without a hit: at the highest dose activity change, negative = inhibition, actives largely listed as inhibitors | 410,000 compounds, 1.6% hits | AID 624417; further: on the % scale 0 is the no-effect control and ±100 the full control effect; nearly all actives have a fitted effect of over 55% in size
Target sequence (P43220 whole entry, looked up): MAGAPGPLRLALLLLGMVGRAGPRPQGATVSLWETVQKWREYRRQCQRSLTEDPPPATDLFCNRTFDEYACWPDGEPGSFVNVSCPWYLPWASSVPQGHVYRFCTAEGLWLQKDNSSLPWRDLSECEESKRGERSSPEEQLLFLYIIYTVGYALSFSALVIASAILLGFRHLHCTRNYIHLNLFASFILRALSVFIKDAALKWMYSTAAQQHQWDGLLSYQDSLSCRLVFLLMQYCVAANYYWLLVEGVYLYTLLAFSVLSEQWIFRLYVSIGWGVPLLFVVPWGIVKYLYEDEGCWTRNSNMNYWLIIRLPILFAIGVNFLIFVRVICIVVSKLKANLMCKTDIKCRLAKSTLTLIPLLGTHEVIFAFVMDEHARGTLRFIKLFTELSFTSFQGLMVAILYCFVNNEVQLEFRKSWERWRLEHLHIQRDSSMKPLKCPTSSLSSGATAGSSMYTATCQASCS
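Assay principle: reduced luminescence from a cAMP-responsive reporter in HEK293 cells co-expressing a constitutively active GLP-1R. Conditions: 24 hr compound incubation, 37 deg C, 5% CO2.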
GLP1R cytotox = cytotoxicity counter-screen for GLP-1 receptor inverse agonists | Potency, µM (top dose mostly 38.3 µM), for the others: top-dose activity change, negative = inhibition, hits mostly inhibitors | HEK293 cAMP-luciferase reporter cells, luminescence, 24 h | 410,000 compounds, 0.13% hits;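 further: loss of luciferase light is scored as toxicity; on the % scale 0 is the no-effect control and ±100 the full control effect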
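1536-well qHTS counterscreen of the MLSMR; 200 cells/uL, 12 h pre-incubation, 23 nL cpd, 24 h at 37 deg C 5% CO2, luciferase detection reagent, 12 min RT, luminescence. Inhibition = undesired.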
GLP1R ag = GLP-1 receptor (human) agonism; Potency, µM (top dose mostly 45.6 µM), for the others: top-dose activation, hits mostly activators; P43220; HEK293 GLP-1R CRE-luciferase, luminescence, 4-6 h; cells express a hypersensitive GLP-1R form; 380,000 compounds, 0.007% hits; further: % of control where 0% means no effect
* = called active by the depositor. This is a sample that favours compounds with a hit; in the whole collection about 1.7% have one here. The call rests on the fitted dose curve; in most records, active means well fitted curve in the direction sought with a large enough effect; inconclusive means small, poorly fitted or top-dose-only effect, or another doubt; inactive means no such curve, though single readings can be large; an effect the other way counts as inactive or inconclusive. Potency means the concentration at half of the fitted maximal effect.

Screening CN(C)CCNC(=O)c1cccc2nc3c(ccc4ccccc43)nc12 returned GLP1R inv ag 8.9µM*, GLP1R cytotox 11% and GLP1R ag -10%.
`CCCCC(F)(F)[C@@]1(O)CC[C@H]2[C@H](CC(=O)[C@@H]2CCCCCCC(=O)O)O1` gave GLP1R ag 13%.
Cc1ccc(CNC(=O)c2c3c(nc4ccccc24)C(=O)N(C2CCCCC2)C3)cc1 was read as GLP1R inv ag 11µM* and GLP1R cytotox -5%.
For Cc1ccccc1SCC(=O)N/N=C/c1ccc(F)cc1 the results were GLP1R inv ag inconclusive, GLP1R cytotox -5% and GLP1R ag 6%.
`CSCc1c(C(=O)N2CCCc3ccccc32)oc2ccccc12` gave GLP1R inv ag 8.9µM*, GLP1R cytotox -1% and GLP1R ag 7%.
Cc1ccc(NC(=O)C2CCN(c3nc(-c4ccc(C(C)C)cc4)no3)CC2)c(Cl)c1 was read as GLP1R inv ag -3% and GLP1R cytotox 3%.
Screening COc1ccc2sc(N(CCCN(C)C)C(=O)c3ccc(S(=O)(=O)N(C)Cc4ccccc4)cc3)nc2c1 returned GLP1R inv ag inconclusive, GLP1R cytotox inconclusive and GLP1R ag -2%.
Screening O=C1c2ccccc2C2=Nc3ccccc3SC(c3cccc(F)c3)C12 (stereo not drawn) returned GLP1R inv ag inconclusive, GLP1R cytotox 7.9µM* and GLP1R ag -5%.
CCOC(=O)CSc1nnc([C@H](Cc2ccccc2)NC(=O)OC(C)(C)C)o1 was read as GLP1R inv ag -18%, GLP1R cytotox -7% and GLP1R ag 5%.
`COc1cccc(NC(=O)CN(C)C(=O)[C@@H]2CCCN2C(=O)c2cccs2)c1` gave GLP1R inv ag -25%, GLP1R cytotox -14% and GLP1R ag -4%.
Screening CCCCOc1ccc(Cn2c(=O)sc3ccccc32)cc1OC returned GLP1R inv ag inconclusive and GLP1R cytotox -1%.
For CC(C)c1ccc(NC2CCCN(C(=O)CCN3CCCC3=O)C2)cc1 (stereo not drawn) the results were GLP1R inv ag -18%, GLP1R cytotox 6% and GLP1R ag -2%.
Screening Cc1cc(C)c2sc(N(CCN(C)C)C(=O)c3c(F)cccc3F)nc2c1 returned GLP1R inv ag 7.1µM*, GLP1R cytotox -14% and GLP1R ag 12%.
Screening Cc1ccc(-c2noc(CCC(=O)N(C)c3ccccc3F)n2)cc1 returned GLP1R inv ag -18% and GLP1R cytotox 2%.
`Cc1ccc(CSc2nc3ccccc3cc2C=O)cc1` gave GLP1R inv ag 4µM*, GLP1R cytotox inconclusive and GLP1R ag 2%.
Screening CC12CCC(=O)N1C(C(=O)Nc1nc3ccc(S(C)(=O)=O)cc3s1)CS2 (stereo not drawn) returned GLP1R inv ag 14%, GLP1R cytotox -4% and GLP1R ag 4%.
COc1ccc(CCC(=O)O)c(C(CC(=O)O)C(=O)O)c1OS(=O)(=O)c1ccc(C)cc1 (stereo not drawn) was read as GLP1R inv ag 6%, GLP1R cytotox -28% and GLP1R ag -1%.
For O=C1CCCC2=C1C(c1ccc(Cl)cc1)C1C(=O)c3ccccc3C1=N2 (stereo not drawn) the results were GLP1R inv ag 0%, GLP1R cytotox -29% and GLP1R ag 0%.
For O=C(Nc1nc2cc3c(cc2s1)OCCO3)c1cccc(N2C(=O)CCC2=O)c1 the results were GLP1R inv ag inconclusive, GLP1R cytotox 1% and GLP1R ag -2%.
CCOc1ccc(C2C(C#N)=C(N)N(N(C)C)C3=C2C(=O)CC(C)(C)C3)cc1 (stereo not drawn) was read as GLP1R inv ag -21%, GLP1R cytotox -6% and GLP1R ag 0%.
`c1ccc(-c2cc3nc(NCC4CC4)nc(NCC4CCCCC4)c3s2)cc1` gave GLP1R inv ag 2µM*, GLP1R cytotox inconclusive and GLP1R ag -5%.
COc1ccc(-c2[nH]c(-c3cc(OC)c4c(c3)OCO4)nc2-c2ccccc2)cc1 was read as GLP1R inv ag inconclusive, GLP1R cytotox -15% and GLP1R ag -3%.
Cc1ccc(CNc2oc(-c3ccco3)nc2S(=O)(=O)c2ccccc2)cc1 was read as GLP1R inv ag 10µM*, GLP1R cytotox -6% and GLP1R ag 10%.
Screening CC(C)(Oc1ccc(Cl)cc1)C(=O)NC1CCN(Cc2ccccc2)CC1 returned GLP1R inv ag 8.9µM*, GLP1R cytotox -7% and GLP1R ag 6%.
Cc1ccccc1C(=O)N1CCC(N2CCN(Cc3ccc(F)cc3)C(=O)C2=O)CC1 was read as GLP1R inv ag -1% and GLP1R cytotox -4%.
Screening CCc1ccc(NC(=O)CN2C(=O)C(c3ccc(C)cc3)=NC23CCCCC3)cc1 returned GLP1R inv ag 11µM* and GLP1R cytotox 0%.
Screening COc1cc(C(=O)OCC(=O)Nc2cc(S(=O)(=O)N3CCOCC3)ccc2C)ccc1OCC(C)C returned GLP1R inv ag inconclusive, GLP1R cytotox 1% and GLP1R ag 22%.
`COC(=O)c1ccc(Cn2c(O)c(N=NC(N)=S)c3ccccc32)o1` gave GLP1R inv ag 10µM*, GLP1R cytotox inconclusive and GLP1R ag 10%.
Screening CCCC1=Nc2cc(C(=O)NCc3ccccc3)ccc2Sc2ccccc21 returned GLP1R inv ag 4µM* and GLP1R cytotox -28%.
Screening NC(CCc1ccccc1)c1csc(Nc2cnccn2)n1 (stereo not drawn) returned GLP1R inv ag inconclusive, GLP1R cytotox -29% and GLP1R ag 0%.
Screening CCOC(=O)C1=C(C)N(C)C(=O)NC1c1cccc2ccccc12 (stereo not drawn) returned GLP1R inv ag -13%, GLP1R cytotox -7% and GLP1R ag 7%.
Screening Cc1cc(NC(=O)CON=C(N)CC(=O)Nc2ccccc2Cl)ccc1Br returned GLP1R inv ag 10µM*, GLP1R cytotox -3% and GLP1R ag 4%.
For Cc1ccc(C(=O)Nc2nc(C(C)(C)C)cs2)s1 the results were GLP1R inv ag inconclusive, GLP1R cytotox 16% and GLP1R ag 3%.
Screening Cc1cccc(C)c1OCc1cc(C(=O)N(Cc2c(C)nn(C)c2C)C2CC2)no1 returned GLP1R inv ag 7.9µM*, GLP1R cytotox -12% and GLP1R ag 4%.
For COc1ccc(NC(=O)/C(Cl)=C(/Cl)S(=O)Cc2ccccc2)cn1 (stereo not drawn) the results were GLP1R inv ag -7%, GLP1R cytotox 2.8µM* and GLP1R ag -24%.
O=C(NCCc1ccc(Cl)cc1)C(=O)c1c[nH]c2ccccc12 was read as GLP1R inv ag inconclusive, GLP1R cytotox -4% and GLP1R ag 14%.
COc1ccccc1C(O)c1ncc(-c2ccccc2C)[nH]1 (stereo not drawn) was read as GLP1R inv ag 18%, GLP1R cytotox 4% and GLP1R ag -1%.
For C=C(C)c1cc2c(ccc3ccc(=O)oc32)o1 the results were GLP1R inv ag -2%, GLP1R cytotox -1% and GLP1R ag -4%.
COCCCNc1nc2nonc2nc1N1CCC(C(C)N2CCOCC2)CC1 (stereo not drawn) was read as GLP1R inv ag -15%, GLP1R cytotox 1% and GLP1R ag 11%.
